Assay results as given in PubChem BioAssay AID456 (Sanford-Burnham Center for Chemical Genomics, 2006).
The whole screen tested about 10,000 compounds, of which about 25 (0.2%) were called active. The sample holds actives, similar compounds and a random draw of the others, so the mix is not that of the screen.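 Rule for the calls: active = top tenth filtered wells with inhibition above zero that passed visual or statistical confirmation; inactive = the rest, including hits rejected on review.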 Entries with a potency or affinity are not part of this list.

Assay: inhibitors of TNFa-induced VCAM-1 surface display, imaging, high-content imaging, pooled HUVEC, TNFa stimulus (AID 456);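 for inhibition: VCAM-1 immunofluorescence minus red nonspecific channel after plate median normalization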
Conditions: HUVEC TNFa-induced VCAM-1 surface expression, immunofluorescence imaging;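 compounds screened at 5 µM final in the well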

SMILES	inhibition
COc1ccc(NC(=O)c2cc(C(C)C)on2)c(OC)c1	inactive
CCOc1ccc2cc(C#N)c(SCC(=O)N3CCCC3)nc2c1	inactive
Cc1ccc(Cc2c(C)nc3c(C(=O)O)cnn3c2C)cc1	inactive
COc1ccc(Br)cc1S(=O)(=O)N1CCOCC1	inactive
CCCN1C=CC(=C2C(=O)c3ccccc3C2=O)C=C1	inactive
CC1Oc2ccccc2N(CC(=O)N(Cc2ccccc2)Cc2ccccn2)C1=O (centres undefined)	inactive
Cc1cc(C)n(C(=O)C23CC4CC(CC(C4)C2)C3)n1	inactive
Cc1c(NC(=O)Cn2nc(C(=O)O)c3ccccc3c2=O)c(=O)n(-c2ccccc2)n1C	inactive
Cc1n[nH]c(C)c1S(=O)(=O)N1CCCCCC1	inactive
COc1ccc(N2C(=O)CCC(C(=O)N3CCCCC3)C2c2ccc(OC)c(OC)c2)cc1 (centres undefined)	inactive
Cc1nnc(NC(=O)c2ccccc2F)s1	inactive
CSc1ncc(Cl)c(C(=O)Nc2ccc(S(=O)(=O)N3CCOCC3)cc2)n1	inactive
O=C(NCCC1=CCCCC1)C1CC(=O)N(C2CCCCCC2)C1 (centres undefined)	inactive
CCCC1(C(=O)OCC)NC(c2ccc(N(C)C)cc2)C2C(=O)N(c3ccccc3)C(=O)C21 (centres undefined)	inactive
COC(=O)c1cn(C(=O)c2ccc(Br)o2)c2ccccc12	inactive
O=C(CSc1nc2ccsc2c(=O)n1NC(=O)c1ccccc1)Nc1nccs1	inactive
COC(=O)CCN(C(=O)c1ccc2c(c1)OCO2)c1ccccn1	inactive
Cc1ccc(NC(=O)c2ccco2)c(NC(=O)CN2C(=O)c3ccccc3C2=O)c1	inactive
Cn1c(-c2ccc(F)cc2)cnc1SCC(=O)Nc1ccccc1N1CCOCC1	inactive
CCSc1oc(-c2cccs2)nc1S(=O)(=O)c1ccccc1	inactive
CCOC(=O)c1cc2c(=O)n3ccccc3nc2n(CC(C)C)c1=NC(=O)c1ccco1	inactive
CS(=O)(=O)N1CCN(c2ccccc2NC(=O)c2ccc(-c3ccc(Cl)cc3Cl)o2)CC1	70.7% (active)

SMILES	inhibition
Cc1cc(NC(=O)CSc2nnc(COc3cccc(C)c3C)n2Cc2ccco2)no1	inactive
CCN(CC)C(=O)CSc1nnc([C@@H](N)Cc2ccccc2)o1	inactive
Cc1cccn2c(=O)c3cc(C#N)c(=NC(=O)c4ccncc4)n(Cc4ccco4)c3nc12	inactive
COc1ccccc1N1CCN(C(=O)c2cc(C3CC3)on2)CC1	inactive
CC(C)(C)OC(=O)N1CCC(C(=O)N2CCCCCC2)CC1	inactive
O=C(CSc1nnc(-c2ccccc2)o1)N1CCN(c2ccccc2)CC1	inactive
CC(C(=O)N1c2ccc(F)cc2CCC1C)N1C(=O)c2ccccc2C1=O (centres undefined)	inactive
Cc1cc(-c2ccccc2)c(C#N)c(N)n1	inactive
CC(C)n1c(=NC(=O)c2ccco2)c(C#N)cc2c(=O)n3ccccc3cc21	78.9% (active)
COc1cccc(NC(=O)CN2CCN(c3ccccc3F)CC2)c1	inactive
COc1cc2c(cc1OC)C(c1cccnc1)CC(=O)N2 (centres undefined)	inactive
Cc1cc(=O)n2[nH]c(-c3ccc(Cl)cc3)cc2n1	inactive
CCCCN(CCCC)CCn1cnc2c([nH]c3ccc(OC)cc32)c1=O	inactive
CCOC(=O)c1ccccc1NC1c2ccccc2C(=O)N1C1CCN(C(=O)OCC)CC1 (centres undefined)	inactive
c1ccc(OCCCn2nnc(-c3cccnc3)n2)cc1	inactive
Cc1ccc(N2CCN(C(=S)c3ccc(N(C)C)cc3)CC2)cc1	inactive
O=S(=O)(NCCCCCNS(=O)(=O)c1ccccc1)c1ccccc1	inactive
COc1ccc(Br)cc1C1N2CC3(C)CN1CC(C)(C2)C3=O (centres undefined)	inactive
CCn1c(-c2cc(Br)ccc2O)n[nH]c1=S	inactive
CN(C)CCCN1c2ccccc2Sc2ccc(C(F)(F)F)cc21	inactive
Cc1ccccc1-c1nc(CN2CCC(C(=O)N3CCC(C(N)=O)CC3)CC2)c(C)o1	inactive
CCOc1ccc2cc(C#N)c(SCC(=O)N3CCC(C)CC3)nc2c1	69.1% (active)

SMILES	inhibition
COc1ccc(NC(=O)CN(c2cc(C)cc(C)c2)S(=O)(=O)c2c(C)noc2C)cc1OC	inactive
O=C(CN(c1ccccc1)S(=O)(=O)c1ccccc1)N1CCN(Cc2ccc3c(c2)OCO3)CC1	inactive
Cc1ccc(Nc2nc(N)nc(CN3CCN(Cc4ccc5c(c4)OCO5)CC3)n2)cc1	inactive
Cc1cc2ncn(C(=O)c3c(-c4ccccc4)noc3C)c2cc1C	inactive
O=C(CN(Cc1ccc(F)cc1)C(=O)Cn1nnc2ccccc21)NCC1CCCO1 (centres undefined)	inactive
CCC(=O)O[C@]1(C(=O)CCl)[C@@H](C)C[C@H]2[C@@H]3CCC4=CC(=O)C=C[C@]4(C)[C@@]3(F)[C@@H](O)C[C@@]21C	78.5% (active)
Cc1cccc(-c2nnc(SCC#N)n2-c2cccc(Cl)c2)c1	inactive
O=C(NCCN1CCOCC1)c1csc2c1CCCC2	inactive
Cc1cc(Br)c(S(=O)(=O)n2nnc3ccccc32)cc1C	inactive
C#CCN1C(=O)C(O)(CC(=O)c2cccc(OC)c2)c2ccccc21 (centres undefined)	inactive
COc1ccc(OC)c(NC(=O)CS(=O)(=O)c2ccccc2)c1	inactive
CN(C)CCCN1c2ccccc2CCc2ccccc21	inactive
Cc1ccnc2c(N3C(=O)C4C5C=CC(C5)C4(C)C3=O)cccc12 (centres undefined)	inactive
Cc1nc2sccn2c(=O)c1CCN1CCC(=C(c2ccc(F)cc2)c2ccc(F)cc2)CC1	87.2% (inactive)
CCn1nnc(NC(=O)c2cc3ccccc3o2)n1	inactive
Cc1ccc(-c2cc(C(F)F)n3ncc(C(=O)N4CCN(c5ccccn5)CC4)c3n2)cc1	80.5% (active)
CCN(CC(=O)Nc1ccc(S(N)(=O)=O)cc1)S(=O)(=O)c1cc(C)ccc1OC	inactive
COc1cc(CNc2ccc(N3CCOCC3)c(C(=O)O)c2)ccc1OCC(N)=O	inactive
O=C(COC(=O)c1ccc(S(=O)(=O)Nc2ccccc2)cc1)NCCN1C(=O)CSC1=O	inactive
CNC(=O)CSc1nnc(-c2cc(C)cc(C)c2)o1	inactive
COc1ccc(-c2nn3c(-c4ccncc4)nnc3s2)cc1OC	inactive
COC(=O)c1cc(Oc2ccc(C(=O)OC)cc2N)cc(C(=O)OC)c1	inactive

SMILES	inhibition
Cc1cc2cc(CN(CC3CCCO3)C(=O)c3cnccn3)c(=O)[nH]c2cc1C (centres undefined)	inactive
CCOC(=O)c1ccc(NC(=O)CSCc2ccco2)cc1	inactive
C=CCn1c(SCC(=O)NCC2CCCO2)nnc1C1CCCCC1 (centres undefined)	inactive
c1ccc(Cn2ncc3c2ncn2c(-c4ccncc4)nnc32)cc1	inactive
COc1ccc2ccccc2c1CN1CCN(C)CC1	inactive
Cn1ccnc1SCC(=O)Nc1ccc2ccccc2c1	inactive
COc1ccccc1N1CCN(C(=O)C(Cc2ccccc2)NC(=O)C2CCCCC2)CC1 (centres undefined)	inactive
COc1ccc(CCNC(=O)C2CCN(Cc3nc(-c4cccc(Cl)c4)oc3C)CC2)cc1OC	76.3% (inactive)
CCOC(=O)c1c(C)oc2ccc(O)c(CN(C)C)c12	inactive
CCCC(=O)O[C@]1(C(=O)CCl)[C@@H](C)C[C@H]2[C@@H]3CCC4=CC(=O)C=C[C@]4(C)[C@@]3(F)C(=O)C[C@@]21C	inactive
CC(=O)OCC(=O)[C@@]1(O)[C@H](C)C[C@H]2[C@@H]3CCC4=CC(=O)C=C[C@]4(C)[C@@]3(F)[C@@H](O)C[C@@]21C	inactive
COCc1nnc(NC(=O)CCCOc2ccccc2)s1	inactive
O=C(CCn1c(=O)oc2ccccc21)NCCN1CCOCC1	inactive
CCC1CCCCN1CCCNC(=O)CC1Oc2ccc(C)cc2NC1=O (centres undefined)	inactive
CN(C)S(=O)(=O)c1ccc(Oc2ccc(S(=O)(=O)N(C)C)cc2)cc1	inactive
Nc1cc(N)cc(-c2nc3ccccc3o2)c1	inactive
COC(=O)c1c(N)sc(C(=O)N2CCOCC2)c1C	inactive
O=C(c1nn2cccnc2c1Cl)N1CCN(c2ccccc2)CC1	inactive
Cc1nc2ccccn2c(=O)c1CCN1CCC(C(=O)c2ccc(F)cc2)CC1	inactive
Cc1ccccc1-c1nc2ccccc2c(=O)n1C1CCS(=O)(=O)C1 (centres undefined)	inactive
CCN(CC)CCn1c(=N)n(CCO)c2ccccc21	inactive
O=C(c1cnn2c1NC(c1ccco1)CC2C(F)(F)F)N1CCN(c2cccc(Cl)c2)CC1 (centres undefined)	inactive

SMILES	inhibition
COc1ccc(OCC(=O)N2CCN(C(=O)COc3ccc(Br)cc3)CC2)cc1	inactive
CCCCn1cnc2c(c1=O)c1nc3ccccc3nc1n2Cc1ccc2c(c1)OCO2	inactive
CCOc1ccc(N(CC(=O)Nc2ccc(C)c(C)c2)S(=O)(=O)c2c(C)noc2C)cc1	inactive
CCOc1ccc(N(CC(=O)NC2CCCC2)S(=O)(=O)c2c(C)[nH]c(=O)[nH]c2=O)cc1	inactive
CN(C)c1ccc(NC(=O)CSCc2nc3c(nnn3Cc3ccc(F)cc3)c(=O)[nH]2)cc1	inactive
O=C(CC(SCCO)c1ccc2c(c1)OCO2)c1ccco1 (centres undefined)	inactive
CN(c1cccc(NC(=O)COc2ccccc2)c1)S(C)(=O)=O	inactive
Nc1nc(CN2CCOCC2)cs1	inactive
Cc1cc(Cl)ccc1NC(=O)CSc1nnc(Cc2cccs2)n1Cc1ccco1	inactive
Cc1cc(NS(=O)(=O)c2ccc(NC(=O)C(C)N3C(=O)c4ccccc4C3=O)cc2)nc(C)n1 (centres undefined)	inactive
CCOC(=O)Nc1cc(OCC)c(NC(=O)C2CC2)cc1OCC	inactive
N#Cc1c2n(c(=O)[nH]c1=O)CCCCC2	inactive
CN(C)c1ccc(C(=O)OCC(=O)NC2CCCCC2)cc1	inactive
CCOC(=O)Cc1nnc(NC(=O)c2ccccc2OCC)s1	inactive
Cc1ccc2c(c1)NC(=O)C(CC(=O)NC1CCCCC1C)O2 (centres undefined)	inactive
O=C(NCCN1CCOCC1)C1CC(=O)N(c2ccc(F)c(Cl)c2)C1 (centres undefined)	inactive
CCn1c(CSc2nc(C)cc(C)n2)nnc1SCC(=O)Nc1ccccc1	inactive
CCOC(=O)CN1CC23C=CC(O2)C(C(=O)Nc2ccc(OCC)cc2)C3C1=O (centres undefined)	inactive
CNCCCN1c2ccccc2CCc2ccccc21	inactive
COc1cc2c(C)nc(C)c(C#N)c2cc1OC	inactive
CCOC(=O)Cn1nc(-c2ccc(Cl)cc2)cc1N	inactive
